SENP6 inh: blocks the human protease SENP6; Q9GZR1; Recombinant SENP6 catalytic domain, aminoluciferin luminescence; inhibition, % at 10 µM; 330,000 compounds, 1.8% hits; AID 2599;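 active = inhibition above about 50% at the single tested dose, limit read from the data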;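 also: plate controls were DMSO wells with enzyme for no effect and DMSO wells lacking enzyme for full effect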
EBI2 block: antagonists of human EBI2 receptor. P32249. EBI2 beta-arrestin recruitment, luminescence, 7a,25-OHC stimulated. inhibition, % at 5 µM. 360,000 compounds, 0.81% hits. AID 651636; in the data active = inhibition above about 38%;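 also: enzyme fragment complementation signal reports receptor beta-arrestin coupling in cells; 0% = agonist plus DMSO wells and 100% = wells without agonist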
SENP7 block: blocks the human protease SENP7; Q9BQF6; recombinant SENP7, Z-RLRGG-aminoluciferin luminescence, 40 min; 330,000 compounds, 1.5% hits; inhibition, % at 5 µM; AID 434973;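 active = inhibition above about 50% at the single test dose, limit read from the data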;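 also: plate controls were DMSO with enzyme for no effect and no enzyme buffer wells for full effect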
Target sequence (Q9BQF6 706-1050 limits assumed): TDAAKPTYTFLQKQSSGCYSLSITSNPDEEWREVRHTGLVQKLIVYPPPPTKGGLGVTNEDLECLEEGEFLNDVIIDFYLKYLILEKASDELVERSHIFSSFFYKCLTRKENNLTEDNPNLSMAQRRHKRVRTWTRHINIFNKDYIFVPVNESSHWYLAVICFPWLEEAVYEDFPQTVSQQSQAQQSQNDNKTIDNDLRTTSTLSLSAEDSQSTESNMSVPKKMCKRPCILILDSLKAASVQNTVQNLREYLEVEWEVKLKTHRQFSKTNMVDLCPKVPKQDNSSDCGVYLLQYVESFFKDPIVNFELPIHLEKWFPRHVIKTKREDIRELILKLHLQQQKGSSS
SENP8 block-1: inhibitors of human SENP8 protease | Q96LD8 | recombinant SENP8, Nedd8 substrate fluorescence | inhibition, % at 20 µM | 360,000 compounds, 0.64% hits | AID 602440; in the data active = inhibition mostly above about 40%, no sharp cut-off; inactive = mostly below about 27%
Target sequence (Q96LD8 whole entry, looked up): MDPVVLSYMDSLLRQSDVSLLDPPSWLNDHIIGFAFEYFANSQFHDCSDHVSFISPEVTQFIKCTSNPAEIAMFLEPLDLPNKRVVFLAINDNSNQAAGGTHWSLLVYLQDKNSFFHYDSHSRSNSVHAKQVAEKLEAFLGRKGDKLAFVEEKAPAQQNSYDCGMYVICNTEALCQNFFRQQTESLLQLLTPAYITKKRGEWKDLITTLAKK
AHR act: human AHR activation; P35869; AHR-responsive luciferase reporter cells, luminescence; activation, % at 5 µM; 320,000 compounds, 2.5% hits; in the data active = activation above about 47%;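 also: 0% = vehicle wells and 100% = reference agonist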
SENP8 block-2: inhibitors of human SENP8 protease. Q96LD8. purified SENP8, Z-RLRGG-aminoluciferin cleavage, luminescence. inhibition, % at 10 µM. 330,000 compounds, 1.2% hits; in the data active = inhibition above about 50%
* = called active by the depositor; i = inactive; x = no result given. An excerpt weighted towards active compounds, which were near 5% of everything screened.

SMILES | SENP6 inh | EBI2 block | SENP7 block | SENP8 block-1 | AHR act | SENP8 block-2
COc1ccc(C(=O)Nc2ccc(Cn3ccnc3)cc2)cc1OC | -13.3 | -9.9 | 2.8 | 9.1 | 50.9* | -16.5
CCc1cc(=O)oc2c(C)c(OCC(=O)N3CCC(C(=O)O)CC3)ccc12 | -23.5 | 2.8 | -4.8 | -131.7 | 0.6 | -13.0
CC1=C(C(=O)N(C)C)CC(CC(=O)NCC2CCCCC2)C(=O)N1Cc1ccccc1 (stereo unspecified) | x | 2.1 | x | 5.2 | x | x
Cc1nc2sc(-c3ccccc3)cc2c(=O)n1/N=C/N(C)C | -20.9 | -3.5 | 7.2 | -234.8 | 2.3 | 6.5
CN(C)c1ccc(C(=O)/C=C/c2ccco2)cc1 | 25.5 | 1.9 | -5.6 | -43.8 | 8.0 | 0.6
C(=N\Nc1nc2ccccc2[nH]1)/c1ccccc1 | -20.6 | 5.8 | 2.1 | -99.0 | 29.7 | -13.8
Clc1ccc(Nc2nc(-c3ccncc3)cs2)cc1 | 4.9 | 33.7 | 7.0 | -16.6 | 23.5 | -7.1
CCc1cc(C(=O)NCC(c2cccs2)N2CCOCC2)sc1C (stereo unspecified) | -8.7 | 1.2 | -1.6 | 9.1 | 9.1 | -2.2
COc1ccc(NC(C)=O)cc1NC(=O)c1c(C)noc1C | x | -10.1 | x | 8.7 | x | x
Cc1ccc(-c2nc(C(F)(F)F)cc(=O)[nH]2)cc1 | -19.4 | 3.2 | -3.5 | 22.2 | -0.5 | -0.7
CC(C)OC(=O)Cc1nc2sc(-c3ccccc3)cc2c(=O)[nH]1 | 3.5 | 21.7 | -3.0 | -190.3 | 4.2 | -0.4
S=C(NCCCc1cnc[nH]1)NCCCN(Cc1ccc(Cl)cc1)c1ccc(Br)cn1 | x | 5.8 | x | 17.8 | x | x
COc1cc(C(=O)N2Cc3cc4ccccc4nc3C2C)cc(OC)c1OC (stereo unspecified) | x | 1.7 | x | 10.4 | x | x
COc1cc2c(cc1OC)C(c1ccc(-c3cc(Cl)ccc3Cl)o1)=NCC2 | -4.2 | 61.7* | 5.9 | i | 20.3 | 3.5
O=C(Nc1ccc(Cl)cc1)c1csc(-c2ccncc2)n1 | -15.5 | 11.8 | -8.5 | 3.4 | 54.4* | -0.8
COc1cc(NCCCC(C)N)c2ncccc2c1 (stereo unspecified) | x | -18.2 | x | 57.0* | x | x
C=C1CCN([C@@H](C)C(=O)NCc2ccc(OC)cc2)S(=O)(=O)c2ccccc21 | -4.8 | 0.3 | -2.2 | 10.6 | 3.6 | -3.6
Cc1ccc(NC(=O)CNC(=O)c2ccc3c(c2)OCO3)nc1 | 3.1 | 1.4 | 9.8 | 3.6 | 14.5 | -0.7
O=c1[nH]c2ccccc2nc1-c1ccc(Cl)cc1 | -3.2 | 2.5 | 0.8 | -434.1 | 76.1* | 4.8
C/C(=N\NC(=O)Nc1ccccc1)c1ccc2ccccc2c1 | -3.0 | 12.1 | 0.8 | 13.3 | 69.8* | 0.7
O=C(/C=C(/c1ccc(Cl)cc1)n1cncn1)c1ccccc1 | -14.3 | 3.9 | -0.3 | 8.8 | 64.5* | -0.6
CCCC(=O)N1c2ccccc2C(=C2SC(C(=O)OC)=C(C(=O)OC)S2)C(=S)C1(C)C | 3.7 | 35.2 | 5.4 | 67.0* | 1.0 | 5.8
COc1ccc(NC(=O)c2cccnc2)cc1OCC(C)C | 1.6 | -10.1 | 8.6 | 5.9 | 50.5* | -6.2
COc1ccc(OC)c(NC(=O)CSc2nc3[nH]c(=O)[nH]c(=O)c3s2)c1 | x | 2.9 | x | 4.7 | x | x
c1ccc(-c2csc(Nc3cccnc3)n2)nc1 | -6.6 | -3.4 | -8.2 | -13.9 | 20.4 | -7.4
SMILES | SENP6 inh | EBI2 block | SENP7 block | SENP8 block-1 | AHR act | SENP8 block-2
CCCCn1nnnc1C(c1cc2ccccc2o1)N(C)CCc1ccccc1 (stereo unspecified) | x | 23.8 | x | -0.8 | x | x
O=C(CSc1ccc2nnc(-c3cccnc3)n2n1)NCc1ccc2c(c1)OCO2 | 2.4 | 1.0 | 1.4 | 10.9 | 13.7 | 4.5
Cc1nc2ccccc2nc1N/N=C/c1ccc(O)cc1 | 5.7 | 6.2 | -7.9 | -54.9 | 75.8* | -10.9
C=CCSc1nc(N)c(C(=O)Nc2ccccc2OC)cc1C(=O)Nc1ccccc1 | -10.4 | -2.5 | 4.8 | -99.4 | 75.0* | 1.1
Cc1nc(Nc2ccccc2)sc1C(=O)c1ccccc1 | -6.8 | 9.6 | 4.6 | -19.9 | -1.7 | -8.5
c1cncc(Nc2nc(-c3cccs3)cs2)c1 | 21.4 | 0.5 | 6.7 | 10.9 | 58.1* | -9.1
CS(=O)(=O)N(CC(=O)N1CCN(c2ccccc2)CC1)c1cc(C(F)(F)F)ccc1Cl | -1.4 | 45.9* | -2.4 | 4.8 | -7.0 | -3.7
CC[n+]1c(/C=C/Nc2ccccc2)oc2ccccc21 | -0.5 | 6.0 | -3.0 | -41.7 | 108.7* | -1.6
Oc1ccc(C[C@H]2CNC(=S)N2C[C@H]2CCCN2C[C@H](Cc2ccccc2)N2C[C@H](Cc3ccc(O)cc3)N(CC3CCCCCC3)C2=S)cc1 | x | 35.7 | x | 14.9 | x | x
Cc1c(Cl)sn(-c2ccc(Cl)cc2)c1=O | -5.2 | 69.8* | 0.5 | -6.2 | x | 0.2
Cc1[nH]c2ccc3ccccc3c2c(=O)c1C/C=C/Cl | -6.2 | 17.9 | -4.6 | 9.6 | 47.2* | -0.2
Cc1ccc(-c2csc(NC(=S)NC(=O)c3cccs3)n2)cc1 | 0.1 | 8.6 | -0.7 | 16.0 | 1.1 | -1.6
CN(C)/C=C1/Oc2c(ccc3ccccc23)C1=O | 2.9 | 5.2 | -3.4 | -192.8 | 65.8* | -2.1
O=C(O)c1cc(-c2ccc(O)cc2)nc2ccccc12 | 8.9 | x | -0.9 | x | -0.9 | 3.2
CCOc1ccc(-n2c(=O)c3sccc3n(Cc3cccc([N+](=O)[O-])c3)c2=O)cc1 | 5.7 | 11.7 | 10.0 | 24.8 | -0.6 | 2.3
Cc1cc(O)c(/C=N/Nc2ccc(Cl)cc2)c(=O)o1 | 85.1* | -4.2 | 55.5* | -100.8 | 42.6 | 80.4*
CCc1onc(C)c1C(=O)Nc1ccc2c(c1)OCO2 | -5.1 | -7.2 | 5.1 | 3.1 | 58.1* | -2.5
Cc1cc(C(=O)Cn2cncn2)c(C)n1CCc1ccc(F)cc1 | -7.4 | 0.9 | -2.9 | -29.1 | 59.7* | -2.3
CCC(=O)Nc1cccc(NC(=S)NC(=O)c2cccs2)c1 | -17.7 | 3.0 | -4.4 | 22.3 | 49.7* | -18.1
COc1ccc([N+](=O)[O-])cc1NC(=O)C1CCCO1 (stereo unspecified) | -10.3 | -14.5 | 2.7 | 10.3 | -0.8 | -3.8
O=C(Nc1nsc(-c2ccccc2)n1)c1cccs1 | 63.7* | -10.4 | 62.0* | -62.5 | 35.0 | 37.1
Cc1cccc(N/C(N)=N/c2nc(C(F)(F)F)cc(C(F)(F)F)n2)c1 | -14.1 | 5.1 | 1.0 | 5.7 | 68.5* | 7.4
COc1ccc(CNC(=O)C(c2ccco2)N(C(=O)c2snc(C(N)=O)c2N)c2cccc(OC)c2)cc1 (stereo unspecified) | 7.5 | 9.9 | 0.0 | -326.6 | -1.0 | 4.5
CCOc1ccccc1Nc1cc(C)c2cccc(C)c2n1 | -2.2 | 4.4 | 0.2 | -417.3 | 36.0 | 9.2
Cc1ccc(/C(C#N)=C\c2cn(C)c3ccccc23)cc1 | -15.5 | x | 3.2 | x | 75.5* | -10.9
CCOc1ccc(NC(=O)C(C)NC(=O)c2ccccc2Cl)cc1S(=O)(=O)N1CCCC1 (stereo unspecified) | 7.3 | 7.7 | 6.0 | 1.7 | 3.6 | -4.9
COC(=O)C[C@H]1C=C[C@H](NC(=O)Nc2ccccc2OC)[C@@H](CO)O1 | x | -5.7 | x | 20.3 | x | x
O=C(NCc1cccs1)c1cccc2c(-c3ccc(F)c(F)c3)coc12 | x | 10.0 | x | 16.3 | x | x
COc1cc(NC(=O)c2ccc(Cl)cc2)c(Cl)cc1NC(=O)c1cccnc1 | -2.6 | 11.1 | 0.3 | -81.8 | 53.3* | 9.3
